# PubChem BioAssay (NCATS)
# Values without a mark were called inactive. Records with an inconclusive call do not appear. Entries that show only a call come without a potency. Activity calls are given as the source filed them. Calls come from the whole dose curve; as a rule, active = well fitted curve in the direction sought with a large enough effect; inconclusive = small, poorly fitted or top-dose-only effect, or another doubt; inactive = no such curve, though single readings can be large; an effect the other way counts as inactive or inconclusive.
# Tests used:
# [1] = target: Cytochrome P450 3A4 (Homo sapiens) (UniProt P08684); assay: qHTS Assay for Inhibitors and Substrates of Cytochrome P450 3A4 (AID 884); note: series mostly up to about 57 µM; nearly all actives have a fitted effect of over 50% in size
# In short: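 20 nM human CYP3A4 with 25 uM Luciferin-PPXE (at KM) in 200 mM KPO4, preincubated 10 min with compound; NADPH regeneration started a 60 min RT reaction. Luciferin detected by luminescence, normalized to 57 uM ketoconazole as full inhibition.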
# [2] = Confirmation and Secondary Assay for Modulators of Hemoglobin Beta Chain Splicing at IVS2 654 locus (AID 910);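 note: HeLa cells stably carrying EGFP split by mutant beta-globin IVS2-654 intron; per-well total GFP intensity by laser scanning cytometry after 2-day treatment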
# In short: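 Readout: per-well total peak green fluorescence (488 nm ex, 500–520 nm em) from objects 5–250 µm, reflecting correct splicing of an EGFP-654 reporter. Compounds were applied for 2 days at 37 °C to overnight-plated HeLa EGFP-654 cells; controls were DMSO and 500 nM IVS2-654 PNA.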
# [3] = Confirmation and Secondary Assay for Modulators of Hemoglobin Beta Chain Splicing at IVS2 705 locus (AID 930);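 note: HeLa cells stably expressing the EGFP-705 splicing reporter; series mostly up to about 46 µM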
# In short: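 HeLa cells stably carrying EGFP interrupted by mutant beta-globin IVS2-705 intron (CMV-driven) were seeded at 500 cells/well, treated next day with compound for 2 days at 37C; corrected splicing restores EGFP, read as total peak GFP intensity per well.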
# [4] = target: Tyrosyl-DNA phosphodiesterase 1 (Homo sapiens) (UniProt Q9NUW8); assay: Confirmation Assay for Inhibitors of Tyrosyl-DNA Phosphodiesterase (TDP1) (AID 489007); details: recombinant human TDP1 enzymatic activity, dose-response; note: potency is the fitted concentration of half-maximal effect; nearly all actives have a fitted effect of over 40% in size
# In short: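 Recombinant human Tdp1 (1 nM final), expressed in E. coli, preincubated 15 min with compound. Then 15 nM 5'-biotin/3'-phosphotyrosine-FITC DNA substrate added for 5 min at room temperature. AlphaScreen beads (10 ug/ml) added for 10 min; cleavage gives signal loss.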
# [5] = target: Ubiquitin carboxyl-terminal hydrolase 1 (Homo sapiens) (UniProt O94782); assay: Inhibitors of USP1/UAF1: Pilot qHTS (AID 504865);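 note: rhodamine fluorescence freed from ubiquitin-rhodamine substrate followed over time; top concentration of the series differs between compounds; nearly all actives have a fitted effect of over 35% in size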
# In short: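 In 50mM HEPES pH 7.8 containing 0.5mM EDTA, 1mM TCEP, 0.1 mg/ml BSA and 0.01% Tween-20, 1nM USP1/UAF1 is exposed to compound for 15 min, then Ub-Rho (150nM final) is added and fluorescence is read over time.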
# Cytochrome P450 3A4 (Homo sapiens), sequence (P08684 whole entry, looked up): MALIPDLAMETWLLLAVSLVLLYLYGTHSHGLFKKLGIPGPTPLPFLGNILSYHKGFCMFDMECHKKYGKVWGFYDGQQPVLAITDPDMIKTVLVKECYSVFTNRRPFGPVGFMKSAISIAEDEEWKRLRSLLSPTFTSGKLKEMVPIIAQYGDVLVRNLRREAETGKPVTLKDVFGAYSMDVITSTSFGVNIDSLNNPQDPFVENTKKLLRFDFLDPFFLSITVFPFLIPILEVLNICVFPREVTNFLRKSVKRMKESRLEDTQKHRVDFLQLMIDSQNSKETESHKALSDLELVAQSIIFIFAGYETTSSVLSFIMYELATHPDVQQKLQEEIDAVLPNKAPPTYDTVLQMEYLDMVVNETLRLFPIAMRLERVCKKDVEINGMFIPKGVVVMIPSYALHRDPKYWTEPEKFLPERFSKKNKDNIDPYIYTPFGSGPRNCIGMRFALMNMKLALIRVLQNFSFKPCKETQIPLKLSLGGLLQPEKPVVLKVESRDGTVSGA
# Ubiquitin carboxyl-terminal hydrolase 1 (Homo sapiens), sequence (O94782 whole entry, looked up): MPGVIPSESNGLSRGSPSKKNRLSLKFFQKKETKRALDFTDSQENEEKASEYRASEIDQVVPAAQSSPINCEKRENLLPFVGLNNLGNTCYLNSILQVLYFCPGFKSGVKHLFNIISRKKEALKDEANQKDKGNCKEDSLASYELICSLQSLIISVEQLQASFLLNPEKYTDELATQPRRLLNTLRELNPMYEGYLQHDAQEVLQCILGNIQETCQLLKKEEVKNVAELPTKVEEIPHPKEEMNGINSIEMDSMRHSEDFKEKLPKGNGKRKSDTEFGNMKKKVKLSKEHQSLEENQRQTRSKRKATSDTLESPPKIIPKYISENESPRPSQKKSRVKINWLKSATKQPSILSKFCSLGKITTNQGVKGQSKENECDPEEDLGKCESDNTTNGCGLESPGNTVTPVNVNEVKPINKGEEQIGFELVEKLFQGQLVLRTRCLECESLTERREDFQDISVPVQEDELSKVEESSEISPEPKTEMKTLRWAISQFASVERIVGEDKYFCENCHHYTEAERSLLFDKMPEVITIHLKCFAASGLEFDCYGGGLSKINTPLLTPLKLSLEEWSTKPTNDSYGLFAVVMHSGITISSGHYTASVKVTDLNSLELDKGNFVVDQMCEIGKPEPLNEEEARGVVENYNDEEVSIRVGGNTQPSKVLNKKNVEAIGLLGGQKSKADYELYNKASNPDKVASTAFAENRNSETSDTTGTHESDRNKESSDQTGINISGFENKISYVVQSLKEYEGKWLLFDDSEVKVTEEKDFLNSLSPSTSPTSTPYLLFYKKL
# Tyrosyl-DNA phosphodiesterase 1 (Homo sapiens), sequence (Q9NUW8 whole entry, looked up): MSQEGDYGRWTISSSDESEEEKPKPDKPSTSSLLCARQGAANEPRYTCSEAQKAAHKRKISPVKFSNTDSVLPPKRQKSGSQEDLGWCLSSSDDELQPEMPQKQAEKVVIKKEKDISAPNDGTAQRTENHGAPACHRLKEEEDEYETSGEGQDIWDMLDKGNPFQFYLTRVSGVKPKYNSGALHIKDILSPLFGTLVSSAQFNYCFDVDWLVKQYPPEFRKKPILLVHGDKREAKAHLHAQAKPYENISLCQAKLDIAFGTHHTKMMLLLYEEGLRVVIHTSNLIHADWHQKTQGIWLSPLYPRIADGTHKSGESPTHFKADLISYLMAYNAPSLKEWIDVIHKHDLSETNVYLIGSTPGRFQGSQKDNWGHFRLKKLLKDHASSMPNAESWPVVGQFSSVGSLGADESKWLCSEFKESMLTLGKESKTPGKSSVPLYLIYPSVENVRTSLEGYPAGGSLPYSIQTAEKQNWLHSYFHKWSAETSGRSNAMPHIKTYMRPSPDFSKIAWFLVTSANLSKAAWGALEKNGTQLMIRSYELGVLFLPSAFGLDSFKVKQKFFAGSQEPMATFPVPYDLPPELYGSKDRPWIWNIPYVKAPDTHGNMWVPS
smiles,measurement,setting,value
CO/N=C(/C(=O)NC1C(=O)N2C(C(=O)O)=C(COC(N)=O)CSC12)c1ccco1 (stereo not given),Potency,[1],inactive
same,Potency,[2],inactive
same,Potency,[3],inactive
same,Potency,[4],6.31 µM (active)
same,Potency,[5],inactive
